Test results: PubChem BioAssay AID652142 (Molecular Libraries Program, Specialized Chemistry Center, …, 2013)
The whole screen tested about 2,400 compounds, of which fewer than 10 were called active. How the calls were made is not given here. A selection follows.

Molecular target: Rac GTPase-activating protein 1 (Homo sapiens) (UniProt Q9H0H5)
Assay: inhibition of MgcRacGAP-stimulated Rac1 GTP hydrolysis – biochemical, inorganic phosphate detection, orthogonal assay, confirmation (AID 652142)
Conditions: MgcRacGAP/Rac1F28L GTP hydrolysis, Biomol green phosphate; hits give high values

Chain of Rac GTPase-activating protein 1 (Homo sapiens) (Q9H0H5 whole entry, looked up): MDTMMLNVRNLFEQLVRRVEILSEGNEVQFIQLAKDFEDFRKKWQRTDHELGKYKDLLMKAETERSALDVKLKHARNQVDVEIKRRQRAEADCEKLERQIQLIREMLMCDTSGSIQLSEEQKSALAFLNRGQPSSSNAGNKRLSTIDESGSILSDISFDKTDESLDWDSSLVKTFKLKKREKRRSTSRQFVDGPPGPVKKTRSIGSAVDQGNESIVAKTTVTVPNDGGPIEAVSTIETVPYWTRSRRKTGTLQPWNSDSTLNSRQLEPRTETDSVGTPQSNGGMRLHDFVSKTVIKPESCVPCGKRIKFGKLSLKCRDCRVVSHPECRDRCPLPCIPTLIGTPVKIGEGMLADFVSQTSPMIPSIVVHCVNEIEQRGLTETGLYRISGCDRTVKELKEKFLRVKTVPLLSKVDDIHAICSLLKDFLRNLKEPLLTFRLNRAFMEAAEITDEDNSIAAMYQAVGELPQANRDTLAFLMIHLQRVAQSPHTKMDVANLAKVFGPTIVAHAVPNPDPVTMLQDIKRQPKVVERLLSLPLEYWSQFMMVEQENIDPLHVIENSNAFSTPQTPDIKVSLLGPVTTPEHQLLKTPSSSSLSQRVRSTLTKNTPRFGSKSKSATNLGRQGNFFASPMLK

inhibition, inactive:
Cc1nn2cc(-c3ccc(N)cc3)nc2s1 22.3%
Oc1ccc(/C=N/Nc2ccnc3cc(Cl)ccc23)cc1O 4.55%
Oc1ccc(/C=N\Nc2cc(N3CCOCC3)nc(N3CCOCC3)n2)c(O)c1 21.8%
Nc1ccc(N2CCCC2)c(S(=O)(=O)Nc2cccc(C(F)(F)F)c2)c1 29.9%
Cc1ccc(-c2cc(C(=O)N3CCN(c4ccc(O)cc4)CC3)c3ccccc3n2)cc1 23.8%
O=C(/C=C/Nc1ccc(Nc2ccccc2)cc1)c1cccs1 19.5%
C/C(=N\NC(=O)c1cccc(N/N=C(\C)c2cc(O)ccc2O)c1)c1cc(O)ccc1O 28.1%
Cc1ccc(CN2CCN(Cc3ccccc3C(F)(F)F)CC2)cc1 17.2%
CCOC(=O)C1=C(COC(=O)/C=C/c2ccc(O)c(OC)c2)NC(=O)NC1C (configuration not stated) 11.2%
COc1cc(/C=C/C(=O)OCC(=O)N2CC3(C)CC2CC(C)(C)C3)ccc1O (configuration not stated) 33.5%
COc1ccc(S(=O)(=O)/N=C2\C=C(Nc3ccc(O)cc3)C(=O)c3ccccc32)cc1 13.5%
CCn1c(=S)[nH]c2sc3c(c2c1=O)CCCC3 10.8%
CCc1ccc(O)c(N=Cc2cccc(C)c2O)c1 23.4%
N=C(N)c1ccc(N=Nc2c(O)ccc3c2[nH]c2ccccc23)cc1 62.4%
CCc1ccc(O)c(N=Cc2ccccc2O)c1 33.5%
CN(C)c1ccc(C=c2c3cc(O)ccc3n3c2cc(-c2ccccc2)[n+]3C)cc1 83.7%
Oc1ccc(/C=N/Nc2cc(N3CCOCC3)nc(N3CCOCC3)n2)cc1 25.9%
Oc1ccc(/C=N/Nc2ccc(C(F)(F)F)cn2)c(O)c1 19.4%
O=S(=O)(O)c1cc(O)c(N=Nc2ccc(O)cc2O)c2ccccc12 24.4%
Oc1ccc(-c2[nH]ncc2-c2ccc(Cl)cc2)c(O)c1 26.7%
CN(C)c1ccc2c(c1)C(=NO)c1ccccc1-2 19.4%
O=C(NCc1ccco1)c1sc(=S)n2c1[nH]c(=O)c1ccccc12 31.8%
CCN(CC)c1ccc(Nc2nc(Cl)ncc2Br)cc1 33.2%
CCOc1cc(/C=N/NC(=O)CN2CCCCC2)ccc1O 30.3%
CN(c1ccc(O)cc1)c1nc(-c2ccccc2)cs1 23.3%
COc1cc(/C=N/Nc2nc3ccccc3[nH]2)ccc1O 12.2%
CCN(c1ccccc1)S(=O)(=O)c1ccc(N2CCN(c3ccc(O)cc3)CC2)nc1 27.7%
CCOc1cc(/C=N/NC(=O)CCCC(=O)NC2CCCCC2)ccc1O 20.5%
Cc1cc(-c2ccccc2)nc(N/N=C/c2ccc(O)cc2O)n1 20.5%
Cc1c(C(=O)N/N=C/c2ccc(O)c(Br)c2)sc(N)c1C#N 31.3%
Nc1ccc2nc(C3CCCCC3)[nH]c2c1 28.4%
COc1cc(/C=N/NC(=S)NC2CC3CCC2C3)ccc1O (configuration not stated) -0.0456%
COc1cc2c(cc1NC(=O)C(Cl)Cl)-c1ccc(NC(=O)C(Cl)Cl)cc1C2 13.1%
CSc1nc(/C=C2\C=Nc3ccccc32)c(O)n1C 7.92%
Cn1c(-c2ccc(Cl)cc2)cnc1NCc1cc2c(cc1[N+](=O)[O-])OCO2 22.1%
C=CCn1c(SCC(=O)c2ccc(O)c(O)c2)nnc1-c1cccc(Cl)c1 29.9%
CN(Cc1ccccc1)Cc1c(O)ccc2ccccc12 23.9%
COc1cc(/C=N/NC(=O)CN(Cc2ccccc2)S(=O)(=O)c2ccc3c(c2)OCCO3)ccc1O -2.68%
COc1cccc(CNc2ccc3[nH]c(=O)[nH]c3c2)c1OCc1ccccc1Cl -0.282%
Cc1ccccc1C(OCC(O)CN1CCN(CCO)CC1)c1ccccc1 (configuration not stated) 29.2%
CCN1CCN(CCOc2ccc(Br)cc2C)CC1 23.2%
COc1cc(/C=N/NC(=O)NC23CC4CC(CC(C4)C2)C3)ccc1O 35.9%
O=c1c2ccccc2sn1-c1ccc(Cl)cc1 75%
CC[n+]1ccc(/C=C/c2ccc(N(C)C)cc2)c2ccccc21 31.5%
COc1cc(/C=N/NC(=O)c2nnn(-c3nonc3N)c2C(C)C)ccc1O 15.1%
CN1CCN(/N=C/c2nc(-c3ccccc3)n3ccccc23)CC1 30.1%
CC(=O)N1CCN(c2ccc(Nc3ncnc4c3oc3ccccc34)cc2)CC1 8.13%
CCOc1cc(/C=N/NC(=O)c2ccccc2-n2cccc2)ccc1O 30.4%
CN(C)c1ccc(N=C/C=C2\N(C)c3ccccc3C2(C)C)cc1 22.7%
COc1cc(/C=N/NC(=O)c2ccc(-n3cccc3)cc2)ccc1O 12.4%
COc1cc(/C=N/NC(=O)C2(O)c3ccccc3-c3ccccc32)ccc1O 25.6%
COc1ccc(Oc2cn[nH]c2-c2ccc(O)cc2O)cc1 17.2%
Cc1cc(-c2ccccc2)nc(N/N=C/c2ccc(N(C)C)cc2)n1 23.8%
COc1cc(-c2nc3ccc(C)cn3c2Nc2ccc3c(c2)OCCO3)ccc1O 21.3%
CCOC(=O)c1cc(NCc2cccs2)ccc1N1CCOCC1 30.4%
O=C(N/N=C/c1ccc(O)cc1)Nc1cccc2nsnc12 33.1%
CC(=O)Nc1ccc(Oc2nc(-c3ccccn3)nc3ccccc23)cc1 26%
CCCS(=O)(=O)N1CCN(CC2CC3C=CC2C3)CC1 (configuration not stated) 10.6%
O=c1c2ccccc2sn1-c1ccc(Cl)cc1Cl 79.5%
O=[N+]([O-])c1cccc(/C=N/n2c(-c3cccnc3)n[nH]c2=S)c1 32.9%
C=CCn1c(N/N=C/c2ccc(O)cc2)nc2ccccc2c1=O 18.4%
COc1cc(CCNC2=CC(=O)c3ncccc3C2=O)ccc1O 23.7%
